From PubChem BioAssay (NCATS) come the findings set out here.

A number with no mark means an inactive call. Inconclusive results are not listed. Active and inactive are the calls of the source. Unless noted, calls follow the shape of the dose curve; as a rule, active = well fitted curve in the direction sought with a large enough effect; inconclusive = small, poorly fitted or top-dose-only effect, or another doubt; inactive = no such curve, though single readings can be large; an effect the other way counts as inactive or inconclusive. Where only a bound is given, the exact number is not on record here.

Experiment [1] deals with Lysosomal acid glucosylceramidase (Homo sapiens) (UniProt P04062). As to the kind of experiment: Glucocerebrosidase-p2 (AID 348; in the data active = potency below about 10 µM; also: potency is read from the fitted curve at half-maximal effect). Conditions: purified GBA, blue fluorogenic substrate, 40 min. In short, it runs like this:
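Normal human glucocerebrosidase (0.2 nM) with blue fluorogenic substrate (80 uM final) in citrate/phosphate pH 5.9 with 10mM sodium taurocholate, 0.01% tween-20; 40 min RT, NaOH/glycine stop; fluorescence Ex 365/Em 440; AC50 from a titration from 0.6 nM upwards.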

Experiment [2] can be described thus: AP1 Signaling Pathway (AID 357; active = well fitted curve in either direction with a large enough effect, not every such curve was filed as active; also: % is scaled to controls: 0 for no effect and ±100 for the full control effect). Conditions: ME-180 AP-1-bla reporter, EGF-induced, beta-lactamase ratio, 5 h; at 7.69 µM (top of the series) unless noted. In short, it runs like this: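 AP-1-bla ME-180 cells, Opti-MEM + 0.5% dialyzed FBS, plated overnight 37 °C. Cpd titration + EC50 EGF, 5 h 37 °C. CCF4 2.5 h RT; ex 405, em 460/530 ratio → %activity, AC50.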

For experiment [3], the target named is Cytochrome P450 1A2 (Homo sapiens) (UniProt P05177). As to the kind of experiment: p450-cyp1a2 (AID 410; calls by dose curve; also: potency is read from the fitted curve at half-maximal effect). As to conditions: recombinant CYP1A2, luciferin-ME demethylation, luminescence; series mostly up to 57 µM. In short, it runs like this:
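20nM CYP1A2, 100uM Luciferin-ME (=Km), 100mM KPO4; cpd 10 min RT; +NADPH regen, 60 min RT; stop/detect 20 min; luminescence. Normalized to furafylline 57 uM = full inhibition.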

Experiment [4] in a line: NFAT Signaling Pathway (AID 444; active = well fitted curve in either direction with a large enough effect, not every such curve was filed as active;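 also: carbachol stimulus at about its EC50 of 1 µM final; % is scaled to controls: 0 for no effect and ±100 for the full control effect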). Conditions: Jurkat NFAT-bla M1, carbachol, beta-lactamase ratio, 5 h; at 7.69 µM (top of the series) unless noted. An outline of the steps: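 Jurkat cells carrying an NFAT-driven β-lactamase reporter and co-transfected muscarinic M1 receptor were treated with compound plus carbachol (1 uM final, an EC50 level) for 5 h at 37 °C. CCF4 loading followed for 1 h at RT; 460/530 nm ratio gave %activity.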

Experiment [5] has as its target Glucocorticoid receptor (Homo sapiens) (UniProt P04150). As to the kind of experiment: GR-GFP Redistribution (AID 450;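 active = compounds whose dose series gives a full or clear partial fitted curve of increased nuclear translocation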; also: potency is read from the fitted curve at half-maximal effect). As to conditions: U2OS GR-GFP nuclear translocation, laser cytometry, 2 h.
Experiment [6] shares this target. Description: GR-EFC Redistribution (AID 451; calls by dose curve; also: potency is read from the fitted curve at half-maximal effect). Conditions: CHO-K1 GR-EFC translocation, beta-gal luminescence, 2 h. In short, it runs like this: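 CHO-K1 cells stably expressing nuclear-localized β-gal enzyme acceptor and GR fused C-terminally to the enzyme donor fragment; ligand-driven nuclear translocation restores β-gal by complementation. Compounds titrated up to 46 uM final, 2 h at 37 °C; luminescence read.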

Experiment [7] concerns the target Mitogen-activated protein kinase 10 (Mus musculus) (UniProt Q61831). As to the kind of experiment: JNK3 AlphaScreen Assay (AID 530; active = well fitted curve in either direction with a large enough effect, not every such curve was filed as active;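 also: kinase came from lysate of stimulated human HepG2 cells; signal reports phosphorylation of biotinylated GST-cJun 1-79 at Ser73 with 10 µM ATP; % is scaled to controls: 0 for no effect and ±100 for the full control effect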). Conditions: JNK3 lysate, c-Jun phosphorylation; series mostly up to 57.1 µM. In short, it runs like this:
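Biotinylated GST-cJun(1-79) served as substrate for JNK3 in HepG2 lysates stimulated with IL-1beta and TNF-alpha. ATP was 10 uM final, pH 7.6. Ser73 phosphorylation was quantified by AlphaScreen (680 nm excitation).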
On the technique in general: Bead proximity is the source of the signal in Alpha formats.

Experiment [8] deals with 3',5'-cyclic-AMP phosphodiesterase 4B (Homo sapiens) (UniProt Q07343). Description: qHTS Assay for Inhibitors of PDE-IV (AID 607; active = well fitted activation curve with a large enough effect in the main read-out, with a control signal flat, not every such curve was filed as active; also: potency is read from the fitted curve at half-maximal effect). Conditions: HEK293 ACTOne CNG channel cells, membrane potential fluorescence; series mostly up to 22.9 µM. In short, it runs like this: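 The readout is membrane depolarisation from a cAMP-sensing CNG channel, detected with a potential dye at ex 535/em 590. Cells were HEK293-derived (endogenous PDE-IV) at 1000 cells/well, titrated up to 22.9 uM final.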
3',5'-cyclic-AMP phosphodiesterase 4B (Homo sapiens), sequence (Q07343 whole entry, looked up): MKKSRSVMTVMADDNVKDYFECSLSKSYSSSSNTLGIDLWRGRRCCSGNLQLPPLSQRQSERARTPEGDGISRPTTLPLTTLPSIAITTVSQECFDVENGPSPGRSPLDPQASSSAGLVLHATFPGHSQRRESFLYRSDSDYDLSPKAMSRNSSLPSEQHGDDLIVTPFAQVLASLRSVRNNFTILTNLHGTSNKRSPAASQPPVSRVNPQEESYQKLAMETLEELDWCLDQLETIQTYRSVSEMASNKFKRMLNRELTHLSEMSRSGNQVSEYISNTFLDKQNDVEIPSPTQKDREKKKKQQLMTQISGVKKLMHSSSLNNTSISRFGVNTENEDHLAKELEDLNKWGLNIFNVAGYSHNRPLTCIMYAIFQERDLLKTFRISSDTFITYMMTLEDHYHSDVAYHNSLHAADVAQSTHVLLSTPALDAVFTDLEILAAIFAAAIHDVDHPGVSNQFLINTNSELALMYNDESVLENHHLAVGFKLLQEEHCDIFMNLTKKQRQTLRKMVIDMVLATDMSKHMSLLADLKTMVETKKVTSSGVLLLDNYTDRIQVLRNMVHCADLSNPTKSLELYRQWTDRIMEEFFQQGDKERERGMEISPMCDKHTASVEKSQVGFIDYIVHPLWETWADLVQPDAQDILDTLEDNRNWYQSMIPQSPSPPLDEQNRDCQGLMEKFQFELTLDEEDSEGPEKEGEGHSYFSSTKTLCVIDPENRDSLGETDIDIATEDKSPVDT
In general terms: qHTS replaces the single test concentration by a dilution series.

The target in experiment [9] is Cytochrome P450 3A4 (Homo sapiens) (UniProt P08684). As to the kind of experiment: qHTS Assay for Activators of Cytochrome P450 3A4 (AID 885). Also: nearly all actives have a fitted effect of over 65% in size. As to conditions: recombinant CYP3A4, Luciferin-PPXE luminescence, 60 min; series mostly up to 57.1 µM. An outline of the steps:
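Activators are scored by enhanced luminescence from CYP3A4 conversion of luciferin-PPXE (25uM, equal to KM) to luciferin, after 60 min at RT with an NADPH-regenerating system.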

Experiment [10] deals with Dual specificity protein kinase CLK4 (Homo sapiens) (UniProt Q9HAZ1). As to the kind of experiment: qHTS Assay for Inhibitors of CDC-like Kinase 4 (ADP-Glo Assay) (AID 1771). Also: nearly all actives have a fitted effect of over 70% in size. Also: potency is read from the fitted curve at half-maximal effect. As to conditions: recombinant CLK4, ADP-Glo luminescence; series mostly up to 80 µM. An outline of the steps:
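25 nM Clk4, 100 uM RS peptide, 1 uM ATP (final); 2 mM MgCl2, 0.5 mM EGTA, 2.5 mM DTT, 0.01% Triton X-100; 1 hr RT. ADP-Glo readout: ATP depletion 45 min, conversion/luciferase 30 min, luminescence.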

Experiment [11] shares this target. As to the kind of experiment: qHTS Assay for Inhibitors of CDC-like Kinase 4 (ADP-FP Assay) (AID 1795). Also: nearly all actives have a fitted effect of over 60% in size. Also: potency is read from the fitted curve at half-maximal effect. As to conditions: Transcreener ADP fluorescence polarization; series mostly up to 50 µM. In short, it runs like this: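 Recombinant human Clk4 (6.25 nM) phosphorylated RS repeat peptide (100 uM) with 1 uM ATP in Tris pH 7.5/MgCl2/EGTA/DTT/Triton buffer for one hour. ADP was quantified by Transcreener competitive fluorescence polarization against an ADP calibration curve.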

Experiment [12] deals with Ubiquitin carboxyl-terminal hydrolase 1 (Homo sapiens) (UniProt O94782). Description: Inhibitors of USP1/UAF1: Pilot qHTS (AID 504865).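 Also: rhodamine fluorescence freed from ubiquitin-rhodamine substrate followed over time; top concentration of the series differs between compounds; % is scaled to controls: 0 for no effect and ±100 for the full control effect; nearly all actives have a fitted effect of over 35% in size.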 As to conditions: purified USP1/UAF1, Ub-rhodamine cleavage fluorescence; series mostly up to 54.9 µM. An outline of the steps: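 USP1/UAF1 complex (1nM) preincubated with compound 15 min at room temperature, then Ub-Rho substrate (150nM final) added. Fluorescence read kinetically at 480/540 nm, 6 reads every 60 seconds. Buffer: 50mM HEPES pH 7.8, 0.5mM EDTA, 0.1 mg/ml BSA, 1mM TCEP, 0.01% Tween-20.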
Ubiquitin carboxyl-terminal hydrolase 1 (Homo sapiens), sequence (O94782 whole entry, looked up): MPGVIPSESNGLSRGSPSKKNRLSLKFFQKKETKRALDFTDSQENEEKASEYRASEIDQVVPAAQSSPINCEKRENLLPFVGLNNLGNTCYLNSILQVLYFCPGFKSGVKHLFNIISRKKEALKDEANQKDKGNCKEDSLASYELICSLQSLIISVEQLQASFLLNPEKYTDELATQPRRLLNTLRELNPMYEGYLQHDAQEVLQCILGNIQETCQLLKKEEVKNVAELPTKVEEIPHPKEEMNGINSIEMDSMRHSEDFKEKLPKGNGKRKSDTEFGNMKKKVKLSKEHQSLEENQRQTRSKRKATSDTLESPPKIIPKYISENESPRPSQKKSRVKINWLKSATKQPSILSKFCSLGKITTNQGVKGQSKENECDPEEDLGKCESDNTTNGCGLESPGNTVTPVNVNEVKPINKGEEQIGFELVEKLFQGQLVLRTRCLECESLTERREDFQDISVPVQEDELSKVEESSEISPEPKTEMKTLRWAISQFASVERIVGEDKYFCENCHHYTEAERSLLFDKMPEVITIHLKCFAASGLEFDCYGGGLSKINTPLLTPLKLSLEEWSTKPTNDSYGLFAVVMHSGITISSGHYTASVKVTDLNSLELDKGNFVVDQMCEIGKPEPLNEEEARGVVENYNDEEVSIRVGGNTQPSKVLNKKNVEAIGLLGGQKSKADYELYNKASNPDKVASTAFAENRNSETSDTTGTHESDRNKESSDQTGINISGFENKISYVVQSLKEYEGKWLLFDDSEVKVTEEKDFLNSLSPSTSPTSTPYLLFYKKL

Experiment [13] is described as follows: Primary qHTS for small molecule stabilizers of the endoplasmic reticulum resident proteome: Secreted ER Calcium Modulated Protein (SERCaMP) assay (AID 1508630). Also: % is scaled to controls: 0 for no effect and ±100 for the full control effect. Conditions: SH-SY5Y GLuc-SERCaMP (Gaussia luciferase released on ER calcium loss) secretion, thapsigargin, luminescence; series mostly up to 38.4 µM. An outline of the steps: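 The SH-SY5Y reporter protocol was run at 3 concentrations up to 38.3 uM (primary) or 11 concentrations (follow-up): 16 h compound, 100 nM thapsigargin for 4 h, then extracellular luciferase luminescence.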

Experiment [14] in a line: Stat Signaling Pathway (AID 446; active = well fitted curve in either direction with a large enough effect, not every such curve was filed as active). Conditions: ME-180 (cervical carcinoma) SIE beta-lactamase reporter, IL-6 stimulated, 5 h; at 7.69 µM (top of the series) unless noted. An outline of the steps:
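Emission at 460 and 530 nm (excitation 405 nm) reports SIE-controlled beta-lactamase in ME-180 cells. Cells received compound with 40 pM IL-6 for 5 hrs at 37 C; data scaled between 300 pM IL-6 and 125 nM JAK-inhibitor controls.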

Experiment [15] concerns the target Cytochrome P450 3A4 (Homo sapiens) (UniProt P08684). As to the kind of experiment: qHTS Assay for Inhibitors and Substrates of Cytochrome P450 3A4 (AID 884). Also: potency is read from the fitted curve at half-maximal effect; nearly all actives have a fitted effect of over 50% in size. As to conditions: recombinant CYP3A4, Luciferin-PPXE luminescence; series mostly up to 57.1 µM. In short, it runs like this:
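Luminescent readout of luciferin produced by CYP3A4 (20 nM) dealkylation of Luciferin-PPXE, 25 uM (its KM). NADPH-driven reaction ran 60 min at RT after 10 min compound preincubation; data scaled to 57 uM ketoconazole as 100% inhibition.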

Experiment [16] has as its target Cytochrome P450 2C19 (Homo sapiens) (UniProt P33261). As to the kind of experiment: qHTS Assay for Inhibitors and Substrates of Cytochrome P450 2C19 (AID 899). Also: potency is read from the fitted curve at half-maximal effect; nearly all actives have a fitted effect of over 60% in size. As to conditions: recombinant CYP2C19, luciferin-H EGE luminescence; series mostly up to 57.1 µM. An outline of the steps:
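Human CYP2C19 (5nM) with Luciferin-H EGE at 10uM (its KM) in 50mM KPO4 was preincubated with compound for 10 min at 37C. NADPH regeneration started a 60 min 37C reaction. Luciferin was read by luminescence, normalized to 57uM ketoconazole.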

The target in experiment [17] is Cytochrome P450 2C9 (Homo sapiens) (UniProt P11712). As to the kind of experiment: qHTS Assay for Inhibitors and Substrates of Cytochrome P450 2C9 (AID 883). Also: % is scaled to controls: 0 for no effect and ±100 for the full control effect; nearly all actives have a fitted effect of over 60% in size. As to conditions: recombinant CYP2C9, luciferin-H luminescence, 60 min; series mostly up to 57.1 µM. In short, it runs like this:
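Human CYP2C9 (10nM) hydroxylated Luciferin-H (100uM, at its KM) to luciferin in 25mM KPO4. Compound was preincubated 10 min at 37C, then NADPH regeneration started a 60 min reaction at 37C. Luminescence was read after detection reagent, normalized to 57uM sulphaphenazole.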

Dual specificity protein kinase CLK4 (Homo sapiens), sequence (Q9HAZ1 whole entry, looked up): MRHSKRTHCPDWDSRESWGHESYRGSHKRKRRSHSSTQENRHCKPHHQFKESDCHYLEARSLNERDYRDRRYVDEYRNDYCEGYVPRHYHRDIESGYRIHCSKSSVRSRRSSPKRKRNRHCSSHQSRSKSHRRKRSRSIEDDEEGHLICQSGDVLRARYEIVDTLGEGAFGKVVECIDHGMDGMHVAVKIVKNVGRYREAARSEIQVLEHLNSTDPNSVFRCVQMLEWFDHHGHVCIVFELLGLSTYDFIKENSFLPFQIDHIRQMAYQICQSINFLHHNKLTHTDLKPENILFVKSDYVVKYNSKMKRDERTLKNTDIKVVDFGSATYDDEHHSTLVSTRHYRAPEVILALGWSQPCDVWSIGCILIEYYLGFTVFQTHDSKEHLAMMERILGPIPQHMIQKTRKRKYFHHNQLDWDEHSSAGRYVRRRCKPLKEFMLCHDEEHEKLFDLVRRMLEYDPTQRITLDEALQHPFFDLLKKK
Glucocorticoid receptor (Homo sapiens), sequence (P04150 whole entry, looked up, the tested form may be a part): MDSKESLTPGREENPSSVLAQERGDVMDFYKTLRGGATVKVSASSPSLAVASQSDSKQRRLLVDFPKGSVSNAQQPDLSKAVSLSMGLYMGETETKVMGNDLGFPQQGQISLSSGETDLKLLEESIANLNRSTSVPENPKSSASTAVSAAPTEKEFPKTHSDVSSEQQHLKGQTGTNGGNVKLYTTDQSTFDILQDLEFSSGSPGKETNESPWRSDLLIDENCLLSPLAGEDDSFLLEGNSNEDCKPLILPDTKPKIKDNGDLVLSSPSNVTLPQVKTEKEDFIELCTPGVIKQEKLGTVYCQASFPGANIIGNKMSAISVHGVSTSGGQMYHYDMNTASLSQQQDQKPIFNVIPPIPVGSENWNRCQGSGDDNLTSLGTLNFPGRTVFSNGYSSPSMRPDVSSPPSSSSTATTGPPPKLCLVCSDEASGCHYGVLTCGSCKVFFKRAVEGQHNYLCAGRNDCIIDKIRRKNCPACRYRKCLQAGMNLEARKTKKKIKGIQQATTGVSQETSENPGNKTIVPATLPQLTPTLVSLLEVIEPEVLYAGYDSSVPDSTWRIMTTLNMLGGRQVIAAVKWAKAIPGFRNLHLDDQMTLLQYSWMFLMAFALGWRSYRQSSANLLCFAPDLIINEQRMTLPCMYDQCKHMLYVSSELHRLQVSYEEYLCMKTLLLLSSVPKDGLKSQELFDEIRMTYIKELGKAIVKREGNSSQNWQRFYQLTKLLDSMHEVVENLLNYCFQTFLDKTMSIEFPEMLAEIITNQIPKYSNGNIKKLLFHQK
Cytochrome P450 3A4 (Homo sapiens), sequence (P08684 whole entry, looked up): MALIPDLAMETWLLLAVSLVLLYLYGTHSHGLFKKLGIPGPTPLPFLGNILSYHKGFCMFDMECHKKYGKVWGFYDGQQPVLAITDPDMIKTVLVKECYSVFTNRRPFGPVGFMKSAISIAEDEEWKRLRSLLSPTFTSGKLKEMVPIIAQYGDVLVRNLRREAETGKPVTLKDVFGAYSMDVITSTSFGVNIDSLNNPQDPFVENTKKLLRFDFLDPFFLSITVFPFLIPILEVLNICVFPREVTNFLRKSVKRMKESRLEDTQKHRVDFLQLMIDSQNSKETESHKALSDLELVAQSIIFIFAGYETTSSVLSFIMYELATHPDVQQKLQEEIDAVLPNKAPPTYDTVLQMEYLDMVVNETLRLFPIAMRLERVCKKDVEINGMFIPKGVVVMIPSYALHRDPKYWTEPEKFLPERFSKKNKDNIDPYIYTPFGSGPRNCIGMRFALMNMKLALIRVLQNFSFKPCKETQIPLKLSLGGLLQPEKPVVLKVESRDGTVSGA
Cytochrome P450 1A2 (Homo sapiens), sequence (P05177 whole entry, looked up): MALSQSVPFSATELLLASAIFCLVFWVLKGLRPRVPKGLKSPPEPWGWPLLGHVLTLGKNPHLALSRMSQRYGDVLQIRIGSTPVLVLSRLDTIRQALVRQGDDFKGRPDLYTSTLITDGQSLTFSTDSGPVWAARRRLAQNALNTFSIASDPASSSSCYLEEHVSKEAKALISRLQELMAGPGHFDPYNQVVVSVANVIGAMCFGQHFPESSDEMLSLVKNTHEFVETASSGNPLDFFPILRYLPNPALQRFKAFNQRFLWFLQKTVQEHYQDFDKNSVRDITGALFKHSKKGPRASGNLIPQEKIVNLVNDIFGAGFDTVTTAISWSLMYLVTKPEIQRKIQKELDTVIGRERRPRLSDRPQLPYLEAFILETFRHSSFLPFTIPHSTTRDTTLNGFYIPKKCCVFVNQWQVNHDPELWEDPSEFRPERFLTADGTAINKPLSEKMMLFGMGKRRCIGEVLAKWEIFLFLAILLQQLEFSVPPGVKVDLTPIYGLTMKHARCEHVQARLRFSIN
Lysosomal acid glucosylceramidase (Homo sapiens), sequence (P04062 whole entry, looked up): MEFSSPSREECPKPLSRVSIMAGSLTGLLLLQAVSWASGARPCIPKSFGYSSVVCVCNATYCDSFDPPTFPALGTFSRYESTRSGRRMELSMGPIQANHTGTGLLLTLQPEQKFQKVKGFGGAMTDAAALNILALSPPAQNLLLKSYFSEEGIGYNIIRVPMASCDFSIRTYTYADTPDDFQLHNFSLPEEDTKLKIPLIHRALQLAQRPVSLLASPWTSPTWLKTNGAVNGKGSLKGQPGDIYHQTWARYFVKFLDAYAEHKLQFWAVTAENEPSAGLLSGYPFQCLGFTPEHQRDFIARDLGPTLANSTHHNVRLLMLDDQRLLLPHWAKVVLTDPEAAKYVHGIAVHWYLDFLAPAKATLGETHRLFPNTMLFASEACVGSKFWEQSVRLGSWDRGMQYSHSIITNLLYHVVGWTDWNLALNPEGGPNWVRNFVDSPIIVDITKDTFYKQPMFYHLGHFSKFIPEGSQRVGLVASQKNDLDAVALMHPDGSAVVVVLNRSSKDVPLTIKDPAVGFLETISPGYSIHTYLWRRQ
Cytochrome P450 2C19 (Homo sapiens), sequence (P33261 whole entry, looked up): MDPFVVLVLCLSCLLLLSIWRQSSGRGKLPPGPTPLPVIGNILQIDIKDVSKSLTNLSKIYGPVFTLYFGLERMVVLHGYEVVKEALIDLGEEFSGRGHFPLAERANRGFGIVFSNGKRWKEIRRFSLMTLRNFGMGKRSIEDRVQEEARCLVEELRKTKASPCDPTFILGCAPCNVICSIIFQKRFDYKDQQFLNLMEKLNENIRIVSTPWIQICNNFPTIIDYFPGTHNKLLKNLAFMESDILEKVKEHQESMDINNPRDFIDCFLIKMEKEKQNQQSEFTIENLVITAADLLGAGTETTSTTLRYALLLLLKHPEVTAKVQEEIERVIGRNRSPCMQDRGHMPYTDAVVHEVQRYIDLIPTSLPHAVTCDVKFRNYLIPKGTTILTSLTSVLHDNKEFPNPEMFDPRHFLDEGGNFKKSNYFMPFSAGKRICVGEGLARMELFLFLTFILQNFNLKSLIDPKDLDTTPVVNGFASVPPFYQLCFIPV

On to `COc1cccc(Cn2c(=O)c(-c3cccs3)nc3cnc(OCc4ccccc4)nc32)c1`, for which the Potency in [1] is greater than 11.4 µM; in experiment [3], 1.58 µM (active); in experiment [5], greater than 9.22 µM; in experiment [6] it was greater than 46 µM. Besides, the activity change, negative = inhibition was 27.9% in experiment [2] and 3.84% in [4]. For the same compound, the Potency result in experiment [7], in experiment [8], in experiment [9], in experiment [10], in [11] and in experiment [12] was “inactive” in each case. Also, the outcome in [13] was inactive.

Take `COc1cccc(Cn2c(=O)cnc3cnc(Nc4ccccc4)nc32)c1`: the Potency in experiment [1] is greater than 11.4 µM; in [5], greater than 46 µM; in [6], greater than 46 µM; in [10], 2.24 µM (active). The activity change, negative = inhibition in experiment [2] was -26.5%; in [4] it was 17.1%. Further, the activity, negative = inhibition in experiment [14] is -29.7%. In addition, the Potency result in experiment [7], in [8], in experiment [11] and in experiment [12] was “inactive” throughout. Moreover, the outcome in experiment [13] was inactive.

On to `Fc1ccc(Nc2ccnc(-c3ccc4c(c3)OCO4)n2)cc1`, for which the Potency in [1] was greater than 11.4 µM; in experiment [3], 0.631 µM (active); in [5], greater than 46 µM; in [6] it was greater than 46 µM; in experiment [15] it was 2 µM (active); in experiment [16], 2 µM (active). Also, in [10], the Potency was 31.6 µM (active). In addition, the figures for the activity change, negative = inhibition in [2] and in experiment [4] were 8.72% and -0.562%, respectively. Further, the activity, negative = inhibition in experiment [14] was -6.41%. Further, the Potency entry in experiment [7], in [9] and in experiment [11] was “inactive” throughout. For the same compound, in [13], the result was inactive.

Consider `CN(C)c1ncc2nc(-c3ccc(Cl)cc3)c(=O)n(CCC#N)c2n1`, for which the Potency in experiment [1] is greater than 11.4 µM; in experiment [5], greater than 9.22 µM; in [6] it was greater than 46 µM. The figures for the activity change, negative = inhibition in [2] and in experiment [4] were 7.51% and 17.6%, respectively. In addition, the activity, negative = inhibition in experiment [14] is 17.6%. The Potency entry in experiment [7], in experiment [8], in [10], in experiment [11] and in experiment [12] was “inactive” each time. In addition, the result in experiment [13] was inactive.

`COc1ccc(CNc2ccnc(-c3cccc(NS(C)(=O)=O)c3)n2)c(OC)c1`: the Potency in experiment [1] was greater than 11.4 µM; in [3], 15.8 µM (active); in experiment [5], greater than 46 µM; in experiment [6], greater than 46 µM; in experiment [8], 2 µM (active); in experiment [15] it was 3.98 µM (active). In addition, the activity change, negative = inhibition in [2] was -18.2%; in experiment [4], 8.15%; in experiment [17] it was 20.5% [at 2.29 µM]. For the same compound, in [14], the activity, negative = inhibition is -1.05%. The Potency result in [7], in experiment [9], in experiment [11] and in experiment [12] was “inactive” in each case. Besides, the outcome in experiment [13] was inactive.

Regarding `CN(C)c1ncnc2ccc(-c3ccc4c(c3)OCO4)cc12`, the Potency in [1] is greater than 11.4 µM; in experiment [5], greater than 46 µM; in experiment [6], greater than 46 µM; in [10], 0.158 µM (active); in experiment [11], 0.1 µM (active). In addition, the activity change, negative = inhibition in experiment [4] was -4.71%. Also, in [14], the activity, negative = inhibition was 1.73%. For the same compound, the Potency result in experiment [7], in experiment [8] and in experiment [12] was “inactive” in each case. Also, the result in experiment [13] was inactive.
